Cruzain noTriton – blocks cruzain activity in detergent-free assay | P25779 | purified cruzain, Z-FR-AMC fluorescence, no detergent | Potency, µM, inactives show max response, negative = inhibition, most hits filed as inhibitors | hit rate 2.3% among 200,000;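 note: plate controls were enzyme without inhibitor for no effect and buffer without enzyme for full effect; nearly all actives have a fitted effect of over 40% in size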
Target sequence (P25779 123-467 limits assumed): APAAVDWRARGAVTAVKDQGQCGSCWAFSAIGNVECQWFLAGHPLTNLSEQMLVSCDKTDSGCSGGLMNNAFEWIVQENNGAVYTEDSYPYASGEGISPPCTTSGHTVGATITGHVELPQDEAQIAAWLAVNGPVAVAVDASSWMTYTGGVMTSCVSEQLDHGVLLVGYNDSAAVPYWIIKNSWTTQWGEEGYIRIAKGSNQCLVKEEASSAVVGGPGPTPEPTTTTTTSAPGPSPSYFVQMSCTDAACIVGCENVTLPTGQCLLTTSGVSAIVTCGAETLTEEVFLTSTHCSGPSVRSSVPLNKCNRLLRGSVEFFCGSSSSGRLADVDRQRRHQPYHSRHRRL
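Detergent-free condition (0.00005% Triton X-100) in acetate buffer pH 5.5 with DTT. 1.5 nM enzyme and compound were pre-mixed 15 min, then 2 uM Z-FR-AMC substrate added; reaction progress from fluorescence change between first and third reads (60 s).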
Cruzain inh Det – blocks cruzain activity in presence of Triton detergent. P25779. purified cruzain, Z-FR-AMC fluorescence, 0.01% Triton. Potency, µM, without a hit: max response, negative = inhibition, usual class: inhibitors. hit rate 0.43% among 200,000. AID 1478;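 note: plate controls were neutral wells for no effect and buffer without enzyme for full effect; nearly all actives have a fitted effect of over 40% in size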
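Z-FR-AMC hydrolysis (2 uM substrate) by cruzain (1.5 nM) monitored kinetically at ex 360/em 450 nm after 15 min room-temperature compound exposure; 0.01% Triton X-100, pH 5.5, 5 mM DTT.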
Numbers without * were called inactive; ? = inconclusive. Only some compounds are listed: those with a hit (about 2.4% of all), similar ones and a draw of the others. Calls come from the whole dose curve; as a rule, active = well fitted curve in the direction sought with a large enough effect; inconclusive = small, poorly fitted or top-dose-only effect, or another doubt; inactive = no such curve, though single readings can be large; an effect the other way counts as inactive or inconclusive. Potency is the fitted concentration of half-maximal effect.

SMILES	Cruzain noTriton	Cruzain inh Det
COc1ccc2c(c1OC)C(=O)OC2c1c(O)n(Cc2ccc(F)cc2)c(=O)[nH]c1=O (stereo not given)	10%	5%
COC(=O)c1ccc(CNC(=O)c2ccc(COc3ccccc3)cc2)cc1	10µM*	-2%
Cc1ccc(S(=O)(=O)NC(CC(=O)O)c2ccccc2)c(C)c1 (stereo not given)	9%	6%
N#Cc1ccccc1-c1ccc2ncnc(NCc3ccccc3)c2c1	-3%	8%
O=C(c1cc2sccc2n1Cc1ccccc1)N1CCN(c2nc3ccccc3s2)CC1	7.9µM*	-4%
CC(=O)Nc1cccc(C(=O)Nc2ccccc2C(=O)O)c1	-14%	2%
COc1ccc(OCC(=O)Nc2ccc(-c3nc4cc(C)c(C)cc4o3)cc2)cc1	1%	1%
O=S(=O)(c1ccc(Cl)cc1)c1nc(-c2ccccc2Br)oc1N1CCOCC1	-8%	-11%
COc1cc(NC(=S)NC(=O)c2ccc(F)cc2)ccc1NC(=O)c1ccco1	?	2%
COc1ccc(NC(=O)CSc2nnc(NC(=O)Nc3ccccc3)s2)cc1OC	9%	-2%
Cc1ccc(NC(=O)c2ccc(-c3ccccc3)s2)cc1	13µM*	-6%
COc1ccc(C(=O)NCC(=O)OCC(=O)c2ccc3c(c2)OCCO3)cc1	13µM*	16µM*
CCCCCCc1cc2cc(S(=O)(=O)c3ccc(Cl)cc3)c(=O)oc2cc1O	13µM*	-5%
S=C(Nc1ccccc1)Nc1ccc(OCc2ccccc2)cc1	13µM*	5%
C/C(Cl)=C/CSc1nc2c(c(=O)[nH]c(=O)n2C)n1C(C)C	4%	-3%
COc1ccc(Cl)cc1C(=O)NNC(=S)NC(=O)c1cc(-c2ccc(Cl)cc2)nc2ccccc12	3.2µM*	0%
COc1ccccc1NS(=O)(=O)c1cc([N+](=O)[O-])ccc1N/N=C/c1sc(N2CCOCC2)nc1-c1ccccc1	6.3µM*	-2%
Cc1ccccc1NC(=O)CSc1nc(N)c(C#N)cc1C#N	-11%	5%
Cc1cc(C)c(NC(=O)c2oc3c(c2C)-c2[nH]ncc2CC3)c(C)c1	1%	-5%
Nc1c(-c2cccs2)cnn1-c1nc(-c2ccc(Cl)cc2Cl)cs1	25µM*	0%
Cc1cc(C)cc(NS(=O)(=O)c2ccc3[nH]cc(C(=O)NCCc4ccccc4)c(=O)c3c2)c1	?	-2%
O=C(Nc1ccc(Cl)c(Cl)c1)Nc1nnc(CC2=CCCCC2)s1	25µM*	-1%
CCc1cc(/C(Cc2cscn2)=N\O)c(O)cc1O	-2%	-5%
CCCCCCN(C(=O)CCCCCN1C(=O)NC(c2ccc(-c3ccccc3)cc2)C(C(=O)OCc2ccccc2)=C1C)C(C(=O)NCCCC)c1ccc(O)cc1 (stereo not given)	6.3µM*	-1%
C=C(C(C)=O)C(O)c1ccc(C(F)(F)F)cc1 (stereo not given)	-5%	3%
SMILES	Cruzain noTriton	Cruzain inh Det
O=C(NCCc1cccs1)C12CN(Cc3ccccc3)CC1C(c1cccc([N+](=O)[O-])c1)=NO2 (stereo not given)	13µM*	3%
Cc1ccccc1-c1ccc(C(=O)NCc2ccccc2)o1	8%	-2%
Cc1ccc(-n2ncc3c(N(C)C)ncnc32)cc1Cl	-9%	1%
Cc1nonc1OCCNc1ccc([N+](=O)[O-])cc1[N+](=O)[O-]	-5%	-8%
Cc1ccc(C2=N/C(=C\c3c(C)nn(-c4ccccc4)c3N3CCCC3)C(=O)O2)cc1	1.6µM*	1µM*
Cc1cc2c(c(=O)n1Cc1cccnc1)C(c1ccc(F)cc1)C(C#N)=C(N)O2 (stereo not given)	2%	2%
CN1C(=O)C2(c3ccccc31)N(c1ccc(F)c(Cl)c1)C(=O)CS2(=O)=O (stereo not given)	?	-1%
COc1ccc(-c2noc(CN(C(=O)c3c(-c4ccccc4Cl)noc3C)C(C)C)n2)cc1	22%	-3%
CCOC(=O)C1CCN(C(=O)c2ccc(OC)cc2OC)CC1	-28%	2%
Cc1ccc(Nc2sc(C(=O)c3ccccc3)c(N)c2C(=O)Nc2ccc(Cl)cc2)cc1	?	-3%
NC(=O)c1c(N)sc2c1CCCC2	20µM*	-22%
CCOc1ccc(-c2nnc(SCC(=O)NCc3ccccc3)o2)cc1	-8%	-4%
Cc1ccc(-c2cc(C(=O)Nc3ccc4c(c3)OCCO4)c3ccccc3n2)cc1	10µM*	-1%
Cc1ccc(Oc2ccccc2/C=N/O)cc1	-5%	2%
c1ccc(C2C3=C(CCCC3)Nc3ncnn32)cc1 (stereo not given)	-4%	-3%
Cc1ccc(NC(=S)NC(=O)c2ccc(-c3ccc(Cl)cc3)o2)c(O)c1	-26%	0%
COc1cc(/C=N/NC(N)=S)ccc1OC(=O)c1ccc(C)cc1	2.5µM*	4.5µM*
O=C1CC[C@H](NC(=O)c2ccccc2)C(=O)N1	18%	5%
COC(=O)c1ccccc1NC(=S)NC(=O)c1cccc2ccccc12	13%	-3%
COc1cc(C(=O)NCc2cccc3ccccc23)cc(Cl)c1OC	-5%	1%
O=C(CSC1=NCCN1)NC12CC3CC(CC(C3)C1)C2	20%	4%
CCCN(CCC)CCCNC(=O)Cn1ncn2c(cc3sc(CC)cc32)c1=O	-14%	-5%
CCOC(=O)c1[nH]c(C)c(CCC(=O)NCc2cccc(C)c2)c1C	-4%	4%
Cc1ccccc1NC(=O)CSc1nc(N2CCCCC2)nc(N2CCCCC2)n1	-1%	-1%
Cc1ccc(C(c2nnnn2C2CCCC2)N2c3ccccc3CC2C)cc1 (stereo not given)	?	-2%
SMILES	Cruzain noTriton	Cruzain inh Det
Cc1ccc(C(=O)c2sc(Nc3ccc(F)cc3)c(C#N)c2N)cc1	?	-9%
CCOc1ccc(NS(=O)(=O)c2ccc(C(=O)N(C)C)s2)cc1	-7%	2%
Cc1cc(C)cc(Nc2sc(C(=O)c3ccccc3)c(N)c2S(=O)(=O)c2ccccc2)c1	10µM*	0%
O=C(COc1ccccc1)NC1CCCCC1	2%	-2%
Cc1cc(NC(=O)CN2CCOCC2)n(-c2nc3ccccc3s2)n1	?	3%
CC(C)CCN1CC(O)=C(c2nc(-c3ccc(Cl)cc3)cs2)C1=N	25µM*	2%
COCC(C)NC(=O)CSc1nc2ccccc2n1CCc1ccccc1 (stereo not given)	10%	0%
COc1ccc(Cl)cc1NC(=O)CSc1nc(N2CCCCC2)nc(N2CCCCC2)n1	16µM*	6%
N#CCC(=N)N1CCN(c2ccccc2)CC1	-4%	-3%
COCCNC(=O)C(c1cccc(OC)c1)N(Cc1cccs1)C(=O)Cn1nnc2ccccc21 (stereo not given)	9%	2%
CCCCCNC(=O)C(C#N)c1nc2ccccc2nc1N1CCCC1 (stereo not given)	13µM*	-2%
CC1CCC(NC(=O)Cn2ncc3c4ccccc4n(Cc4ccc(Cl)cc4)c3c2=O)CC1 (stereo not given)	2%	-2%
O=C(COc1ccc2c(c1)OCO2)Nc1ccc2c(c1)oc1ccccc12	10µM*	-1%
N#Cc1ccc(CN2CC[C@@]3(CCCN(C(=O)c4cc(C(F)(F)F)cc(C(F)(F)F)c4)C3)C2)cc1	7%	2%
Cc1ccc(/C=C/C(=O)NC2CCCCCCC2)o1	20µM*	22µM*
